Measurements from PubChem BioAssay AID1159580 (chemical genetic matrix, 2015).
Where “and” joins values, the source holds several entries; their conditions need not be identical. Equal entries are not always repeated. The campaign covered roughly 5,500 compounds. About 2,000 (36%) were called active. About 18% were inconclusive and are not listed. Rule as the data show it: active = normalized growth mostly below about 0.91 (no sharp cut-off); inconclusive = no clear call, values can overlap the other calls; inactive = mostly above about 0.92. The list shows a part of the results.

Assay: chemical genetic growth profiling, strain panel (AID 1159580);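 also: tested at 20 µM; growth read once vehicle control cultures reached saturation at 30 °C; 1 = growth at the plate median or of vehicle wells; lower values mean less growth of the strain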
Settings: S. cerevisiae deletion strains, growth OD

Measured: normalized growth

N=c1ccn2c(n1)O[C@@H]1C2O[C@H](CO)[C@H]1O (stereo not given in full)
inactive: locus YAL021C, strain ccr4, hits give low values 1.02 | locus YAL026C, strain drs2, hits give low values 0.981 | locus YAL030W, strain snc1, hits give low values 0.987 | locus YBL061C, strain skt5, hits give low values 0.985 | locus YBR009C, strain hhf1, hits give low values 0.965 | locus YBR021W, strain FUR4, hits give low values 1.01 | locus YBR023C, strain chs3, hits give low values 0.99 | locus YBR171W, strain sec66, hits give low values 0.988 | locus YBR229C, strain ROT2, hits give low values 1 | locus YBR231C, strain swc5, hits give low values 0.98 | locus YBR279W, strain paf1, hits give low values 0.992 | locus YCL011C, strain gbp2, hits give low values 0.984 | locus YCL016C, strain dcc1, hits give low values 0.983 | locus YCL029C, strain bik1, hits give low values 1.01 | locus YCL061C, strain MRC1, hits give low values 0.988 | locus YCL069W, strain vba3, hits give low values 0.991 | locus YCR088W, strain abp1, hits give low values 0.993 | locus YDL005C, strain med2, hits give low values 0.992 | locus YDL035C, strain GPR1, hits give low values 1.01 | locus YDL040C, strain nat1, hits give low values 0.979 | locus YDL074C, strain BRE1, hits give low values 1.02 | locus YDL101C, strain DUN1, hits give low values 1.01 | locus YDL185W, strain tfp1, hits give low values 1.01 | locus YDL192W, strain arf1, hits give low values 1.01 | locus YDR001C, strain nth1, hits give low values 0.982 | locus YDR069C, strain doa4, hits give low values 0.962 | locus YDR101C, strain arx1, hits give low values 0.987 | locus YDR137W, strain rgp1, hits give low values 0.982 | locus YDR159W, strain sac3, hits give low values 0.939 | locus YDR162C, strain NBP2, hits give low values 1.01 | locus YDR195W, strain ref2 0.91 | locus YDR297W, strain sur2, hits give low values 0.996 | locus YDR318W, strain mcm21, hits give low values 1 | locus YDR334W, strain swr1, hits give low values 0.985 | locus YDR335W, strain msn5, hits give low values 0.979 | locus YDR388W, hits give low values 1.01 | locus YDR392W, strain spt3, hits give low values 0.83 | locus YDR502C, strain sam2, hits give low values 1.03 | locus YEL003W, strain gim4, hits give low values 0.984 | locus YEL037C, strain rad23, hits give low values 0.991 | locus YEL061C, strain CIN8 (second series), hits give low values 0.984 | locus YEL061C, strain CIN8, hits give low values 1.01 | locus YER015W, strain faa2, hits give low values 0.985 | locus YER016W, strain bim1, hits give low values 0.982 | locus YER110C, hits give low values 1.01 | locus YER111C, strain swi4, hits give low values 0.974 | locus YER155C, strain BEM2 (second series), hits give low values 0.949 | locus YER155C, strain BEM2, hits give low values 1 | locus YER167W, strain BCK2, hits give low values 1.01 | locus YFR010W, strain ubp6, hits give low values 0.975 | locus YGL078C, strain dbp3, hits give low values 1.01 | locus YGL086W, strain mad1, hits give low values 1.01 | locus YGL167C, strain pmr1, hits give low values 0.984 | locus YGL173C, strain kem1, hits give low values 0.981 | locus YGL227W, strain vid30, hits give low values 0.984 | locus YGL240W, strain doc1, hits give low values 0.959 | locus YGL248W, strain PDE1, hits give low values 1.01 | locus YGL253W, strain hxk2, hits give low values 0.981 | locus YGR078C, strain PAC10, hits give low values 1.01 | locus YGR135W, strain pre9, hits give low values 1.03 | locus YGR252W, strain gcn5, hits give low values 0.988 | locus YHR013C, strain ard1, hits give low values 0.939 | locus YHR027C, strain rpn1, hits give low values 0.989 | locus YHR030C, strain SLT2, hits give low values 1.01 and 0.988 | locus YHR079C, strain IRE1 (second series), hits give low values 1 | locus YHR079C, strain IRE1, hits give low values 0.985 | locus YHR094C, strain hxt1, hits give low values 1.01 | locus YHR129C, strain ARP1, hits give low values 0.997 | locus YHR142W, strain chs7, hits give low values 1.04 | locus YHR200W, strain rpn10, hits give low values 1.01 | locus YIL066C, strain RNR3, hits give low values 1.01 | locus YIL073C, strain SPO22, hits give low values 1.04 | locus YIL125W, strain kgd1, hits give low values 1 | locus YIR030C, strain dcg1, hits give low values 1.02 | locus YJL092W, strain hpr5, hits give low values 0.982 | locus YJL095W, strain BCK1 (second series), hits give low values 0.99 | locus YJL095W, strain BCK1, hits give low values 1.04 and 0.994 | locus YJL115W, strain asf1, hits give low values 1 | locus YJL129C, strain trk1, hits give low values 0.999 | locus YJL134W, strain LCB3, hits give low values 1.01 | locus YJL154C, strain vps35, hits give low values 0.988 | locus YJL164C, strain tpk1, hits give low values 1.01 | locus YJL166W, strain qcr8, hits give low values 0.99 | locus YJL168C, strain set2, hits give low values 1.01 | locus YJL187C, strain SWE1 (second series), hits give low values 1.02 | locus YJL187C, strain SWE1, hits give low values 0.984 | locus YJR043C, strain POL32, hits give low values 1.01 | locus YJR066W, strain TOR1, hits give low values 0.908 | locus YKL009W, strain mrt4, hits give low values 1.02 | locus YKL068W, hits give low values 1.01 | locus YKL085W, strain MDH1 (second series), hits give low values 1.02 | locus YKL085W, strain MDH1, hits give low values 1.02 | locus YKL160W, strain elf1, hits give low values 1.02 | locus YKL190W, strain CNB1, hits give low values 1.01 | locus YKR001C, strain vps1, hits give low values 1 | locus YKR026C, strain gcn3, hits give low values 0.989 | locus YKR091W, strain srl3, hits give low values 0.99 | locus YLL001W, strain dnm1, hits give low values 0.982 | locus YLL026W, hits give low values 0.987 | locus YLL041C, strain sdh2, hits give low values 0.992 | locus YLR027C, strain aat2, hits give low values 0.985 | locus YLR039C, strain RIC1, hits give low values 1 | locus YLR058C, strain SHM2, hits give low values 1.01 | locus YLR102C, strain apc9, hits give low values 1.01 | locus YLR113W, strain HOG1, hits give low values 0.989 | locus YLR221C, strain rsa3, hits give low values 1.01 | locus YLR258W, strain gsy2, hits give low values 0.984 | locus YLR262C, strain YPT6 (second series), hits give low values 1.01 | locus YLR262C, strain YPT6, hits give low values 1.02 | locus YLR268W, strain sec22, hits give low values 1 | locus YLR320W, strain mms22, hits give low values 0.971 | locus YLR330W, strain CHS5, hits give low values 1 | locus YLR342W, strain FKS1 (second series), hits give low values 1.01 | locus YLR342W, strain FKS1, hits give low values 0.985 | locus YLR357W, strain rsc2, hits give low values 0.95 | locus YLR370C, strain arc18, hits give low values 0.991 | locus YLR371W, strain rom2, hits give low values 1.01 | locus YLR384C, strain iki3, hits give low values 0.997 | locus YLR418C, strain cdc73, hits give low values 1.01 | locus YML016C, strain PPZ1, hits give low values 1.01 | locus YML032C, strain rad52, hits give low values 1 | locus YML120C, strain ndi1, hits give low values 1.01 | locus YML124C, strain tub3, hits give low values 1.01 | locus YMR058W, strain fet3, hits give low values 0.992 | locus YMR078C, strain ctf18, hits give low values 1.01 | locus YMR125W, strain sto1, hits give low values 0.951 | locus YMR129W, hits give low values 0.997 | locus YMR205C, strain PFK2, hits give low values 0.957 | locus YMR223W, strain ubp8, hits give low values 1.02 | locus YMR231W, strain pep5, hits give low values 0.991 | locus YMR307W, strain GAS1, hits give low values 1.02 | locus YNL067W, strain RPL9B, hits give low values 1.03 | locus YNL071W, strain lat1, hits give low values 0.994 | locus YNL153C, strain GIM3, hits give low values 1.02 | locus YNL183C, strain NPR1, hits give low values 0.941 | locus YNL209W, strain ssb2, hits give low values 1 | locus YNL233W, strain BNI4, hits give low values 1.01 | locus YNL248C, strain rpa49, hits give low values 1.01 | locus YNL250W, strain rad50, hits give low values 1 | locus YNL271C, strain bni1, hits give low values 1.02 | locus YNL298W, strain CLA4, hits give low values 1.01 | locus YNL307C, strain MCK1, hits give low values 1.01 | locus YNL322C, strain KRE1 (second series), hits give low values 1 | locus YNR049C, strain mso1, hits give low values 0.986 | locus YNR052C, strain pop2, hits give low values 1.02 | locus YOL006C, strain TOP1, hits give low values 1.09 | locus YOL012C, strain htz1 1.21 | locus YOL147C, strain pex11, hits give low values 1.01 | locus YOR001W, strain rrp6, hits give low values 1.01 | locus YOR061W, strain CKA2, hits give low values 1.01 | locus YOR069W, strain VPS5, hits give low values 1.01 | locus YOR070C, strain gyp1, hits give low values 0.995 | locus YOR080W, strain dia2, hits give low values 0.965 | locus YOR083W, strain WHI5, hits give low values 1.03 | locus YOR106W, strain vam3, hits give low values 1.02 | locus YOR136W, strain idh2, hits give low values 1.01 | locus YOR144C, strain elg1, hits give low values 1 | locus YOR184W, strain ser1, hits give low values 1.01 | locus YOR231W, strain MKK1, hits give low values 0.999 | locus YOR265W, strain rbl2, hits give low values 0.99 | locus YOR270C, strain vph1, hits give low values 0.983 | locus YOR290C, strain snf2, hits give low values 0.974 | locus YOR316C, strain cot1, hits give low values 1.02 | locus YPL051W, strain arl3, hits give low values 1 | locus YPL055C, strain LGE1, hits give low values 1.02 | locus YPL078C, strain atp4, hits give low values 1.01 | locus YPL106C, strain sse1, hits give low values 0.979 | locus YPL240C, strain hsp82, hits give low values 0.993 | locus YPL241C, strain CIN2, hits give low values 1.02 | locus YPL256C, strain CLN2, hits give low values 1.04 | locus YPR119W, strain clb2, hits give low values 1 | locus YPR141C, strain kar3, hits give low values 1.01 | locus YPR163C, strain tif3, hits give low values 1.01 | locus YPR167C, strain met16, hits give low values 1 | strain wtn01, hits give low values 1
